From PubChem BioAssay (NCI)
This is part of a sample that, as a whole, favours compounds with a hit. Of some 83,000 tested, about 20% had one in any assay.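 Negative percent growth values reflect cell death: -40 means 40% of the cells present at the start died, and -100 means all died.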 Activity calls are given as the source filed them. Rule for the calls: active = growth percent below 10; inactive = the rest.

What was measured:
Assay in all cases: NCI-60 one-dose screen, 48 h (100 = growth as untreated, 0 = no growth, -100 = all killed)
Details in all cases: 10 µM unless noted
SK-MEL-2 melanoma = tested on: SK-MEL-2 melanoma
SN12C renal = tested on: SN12C renal
UO-31 renal = tested on: UO-31 renal
TK-10 renal = tested on: TK-10 renal
ACHN renal = tested on: ACHN renal
CAKI-1 renal = tested on: CAKI-1 renal
A498 renal = tested on: A498 renal
CCRF-CEM leukemia = tested on: CCRF-CEM leukemia
MOLT-4 leukemia = tested on: MOLT-4 leukemia
EKVX NSCLC = tested on: EKVX NSCLC

Measured: growth

c1nc2ccc(-c3cc4ccc5[nH]ncc5c4c4c3CCCC4)cc2[nH]1
inactive: SK-MEL-2 melanoma 43% | SN12C renal 76.4% | UO-31 renal 92.9% | TK-10 renal 61.7% | ACHN renal 52.2% | CAKI-1 renal 54% | A498 renal 49.9% | CCRF-CEM leukemia 31% | MOLT-4 leukemia 33.8%

O=C(CC(=O)Nc1cccc(C(=O)O)c1)Nc1cccc(C(=O)O)c1
inactive: SK-MEL-2 melanoma 90.7% | SN12C renal 102% | UO-31 renal 88.5% | TK-10 renal 102% | ACHN renal 91.6% | CAKI-1 renal 86.5% | A498 renal 104% | CCRF-CEM leukemia 94.2% | MOLT-4 leukemia 103%

CC1=C(CCC(C)NCc2ccc(OCCCN3CCCCC3)cc2)C(C)(C)CCC1 (stereo not drawn)
active: SK-MEL-2 melanoma -82.1% | SN12C renal -60.7% | UO-31 renal -95.5% | TK-10 renal -94.3% | ACHN renal -83.6% | CAKI-1 renal -55.7% | A498 renal -71.5% | CCRF-CEM leukemia -39.6%

Cc1ccnc(Nc2ccc([N+](=O)[O-])c(NCCN3CCOCC3)n2)c1
inactive: SK-MEL-2 melanoma 51.5% | SN12C renal 36.6% | UO-31 renal 34.2% | TK-10 renal 79.4% | ACHN renal 38.6% | CAKI-1 renal 65.6% | A498 renal 24.9%
active: CCRF-CEM leukemia 7.5%

COc1ccc(/C=C2\COc3ccc(O)cc3C2=O)cc1
inactive: SK-MEL-2 melanoma 109% | SN12C renal 92.5% | UO-31 renal 72.7% | TK-10 renal 104% | ACHN renal 98.9% | CAKI-1 renal 89.4% | A498 renal 110% | MOLT-4 leukemia 74.5%
active: CCRF-CEM leukemia 3.13%

Fc1cc(Nc2ccc3c(OCCCN4CCOCC4)cccc3n2)ccc1Cl
inactive: SK-MEL-2 melanoma 88.8% | SN12C renal 62.6% | UO-31 renal 33.3% | TK-10 renal 66.1% | ACHN renal 52.6% | CAKI-1 renal 54.8% | A498 renal 54.4% | CCRF-CEM leukemia 29.2%
active: MOLT-4 leukemia 3.8%

Nc1nc(N)c2c(n1)NC(c1ccc(Cl)cc1)C1CCc3ccccc3C1=N2 (stereo not drawn)
inactive: SK-MEL-2 melanoma 102% | SN12C renal 65.9% | UO-31 renal 55.8% | TK-10 renal 49.2% | ACHN renal 52.7% | CAKI-1 renal 37% | A498 renal 69.5% | CCRF-CEM leukemia 51.5% | MOLT-4 leukemia 22.5%

COc1ccc(Nc2ncccc2/C=C/C(=O)c2cc(OC)c(OC)c(OC)c2)cc1
active: SK-MEL-2 melanoma -37.6% | SN12C renal -18.1% | TK-10 renal -14.6% | ACHN renal -83.4% | CAKI-1 renal -23.6% | CCRF-CEM leukemia -10.4% | MOLT-4 leukemia -11.7%
inactive: EKVX NSCLC 60.8% | A498 renal 64.6%

CSC1=Nc2c(c(C)c(-c3ccccc3)n2CCCC(=O)O)C2=NC(=O)C[C@H](C)N12
inactive: SK-MEL-2 melanoma 107% | SN12C renal 122% | UO-31 renal 88.6% | TK-10 renal 118% | ACHN renal 121% | CAKI-1 renal 103% | A498 renal 128% | CCRF-CEM leukemia 98.4% | MOLT-4 leukemia 104%

CC1=C(C(=O)Nc2nc(-c3ccc(Cl)cc3)cs2)[C@H](c2ccc(O)cc2)NC(=O)N1
inactive: SK-MEL-2 melanoma 106% | SN12C renal 107% | UO-31 renal 78.3% | TK-10 renal 103% | ACHN renal 105% | CAKI-1 renal 91% | A498 renal 99.4% | CCRF-CEM leukemia 116% | MOLT-4 leukemia 94.2%

COc1cccc(CNc2c3ccccc3nc3ccccc23)c1
active: A498 renal 3.65% | MOLT-4 leukemia 6.41%
inactive: SK-MEL-2 melanoma 67.9% | SN12C renal 37.9% | UO-31 renal 27% | TK-10 renal 51.7% | ACHN renal 19.1% | CAKI-1 renal 35.7% | CCRF-CEM leukemia 30.2%

COc1ccc2c(c1)c(-c1nc(-c3c[nH]c4ncccc34)cs1)cn2CCCN1CCOCC1
active: MOLT-4 leukemia -1.04%
inactive: EKVX NSCLC 57.8% | SN12C renal 52.7% | UO-31 renal 11.9% | TK-10 renal 51.5% | ACHN renal 14.5% | CAKI-1 renal 28.8% | A498 renal 27.8% | CCRF-CEM leukemia 13.1%

COCCn1cc(-c2csc(-c3c[nH]c4ccc(Br)cc34)n2)c2cccnc21
inactive: SN12C renal 51.2% | UO-31 renal 27.8% | TK-10 renal 36.6% | ACHN renal 27.2% | CAKI-1 renal 49.4% | A498 renal 26.7% | CCRF-CEM leukemia 14%
active: MOLT-4 leukemia 8.87%

COc1cc(OC)c2sc(-c3ccc(-n4cncc4-c4cc(OC)c(OC)c(OC)c4)cc3)nc2c1
inactive: EKVX NSCLC 58.7% | SN12C renal 68.7% | UO-31 renal 41% | TK-10 renal 66.1% | ACHN renal 70.2% | CAKI-1 renal 24.3% | A498 renal 48.5% | CCRF-CEM leukemia 56.6% | MOLT-4 leukemia 32.1%

CC1(C)N=C(N)N=C(N)N1c1cccc(CCc2ccccc2)c1
inactive: EKVX NSCLC 67.2% | SN12C renal 32.4% | UO-31 renal 98.5% | TK-10 renal 38.7% | ACHN renal 105% | CAKI-1 renal 107% | A498 renal 82.7% | CCRF-CEM leukemia 30.5%

O=C(Nc1cnc(Nc2ccc(N3CCOCC3)nc2)nc1Oc1ccc(C(F)(F)F)cc1)c1ccncc1
inactive: EKVX NSCLC 100% | SN12C renal 85% | UO-31 renal 98.4% | TK-10 renal 107% | ACHN renal 98.9% | CAKI-1 renal 90.4% | A498 renal 95.8% | CCRF-CEM leukemia 90.8% | MOLT-4 leukemia 101%

CCN1CCN(C(=O)[C@]23CC[C@@H](C)[C@H](C)[C@@H]2C2=CC[C@@H]4[C@@]5(C)C/C(=C/c6cccnc6)C(=O)C(C)(C)[C@@H]5CC[C@@]4(C)[C@]2(C)CC3)CC1
active: CCRF-CEM leukemia 8.77% | MOLT-4 leukemia 2.7%
inactive: EKVX NSCLC 41.5% | SN12C renal 29.6% | UO-31 renal 10.5% | TK-10 renal 43.1% | ACHN renal 20.7% | CAKI-1 renal 39.8% | A498 renal 43.8%

CC1(C)NCCC[C@]2(C)[C@H]3CC[C@H]4[C@H]5[C@H](C(=O)/C=C/c6cccnc6)CCC[C@]5(CO)CC[C@@]4(C)[C@]3(C)CC[C@@H]12
active: MOLT-4 leukemia 7.39%
inactive: EKVX NSCLC 79.2% | SN12C renal 58.5% | TK-10 renal 106% | ACHN renal 80.4% | CAKI-1 renal 47.8% | A498 renal 93.9% | CCRF-CEM leukemia 36%

C[n+]1ccc(CCc2c[nH]c3ccccc23)cc1
inactive: EKVX NSCLC 53.9% | SN12C renal 93.7% | UO-31 renal 76.7% | TK-10 renal 81.2% | ACHN renal 90.9% | CAKI-1 renal 92.6% | A498 renal 71.9% | CCRF-CEM leukemia 101% | MOLT-4 leukemia 90.5%

COc1cc(-c2nc3c(ncc4ccc(=O)n(-c5ccccc5)c43)s2)cc(OC)c1OC
inactive: EKVX NSCLC 53.3% | SN12C renal 73.9% | UO-31 renal 24.9% | TK-10 renal 54% | ACHN renal 79% | CAKI-1 renal 67.4% | CCRF-CEM leukemia 74.1% | MOLT-4 leukemia 69.5%
active: A498 renal 6.71%

CCN1C(=O)N(CC)C2C1N=C(SCc1ccc(Cl)cc1)N2/N=C/C=C/c1ccccc1OC (stereo not drawn)
inactive: EKVX NSCLC 62.5% | SN12C renal 77.8% | UO-31 renal 54.3% | TK-10 renal 96.4% | ACHN renal 61.5% | CAKI-1 renal 42.2% | A498 renal 54.6% | CCRF-CEM leukemia 46.4% | MOLT-4 leukemia 55.3%

CC1C=CC(OC(=O)C(C)(O)CCC(O)(C(=O)OC2CC(O)C(C(C)C)CC2(C)O)C(C)C)(C(C)C)CC1 (stereo not drawn)
active: EKVX NSCLC -73.6% [4.63 µM] | SN12C renal -62.4% [4.63 µM] | UO-31 renal -99.6% [4.63 µM] | TK-10 renal -86.1% [4.63 µM] | ACHN renal -93.8% [4.63 µM] | CAKI-1 renal -97.3% [4.63 µM] | A498 renal -92.3% [4.63 µM] | CCRF-CEM leukemia -31.8% [4.63 µM] | MOLT-4 leukemia -46.4% [4.63 µM]

Ic1ccccc1I
inactive: EKVX NSCLC 98.9% | SN12C renal 105% | UO-31 renal 78.6% | TK-10 renal 105% | ACHN renal 104% | CAKI-1 renal 105% | A498 renal 106% | CCRF-CEM leukemia 42.6% | MOLT-4 leukemia 101%

COc1cc(Cl)c(C)cc1NC(=O)c1cc2ccccc2cc1O
active: EKVX NSCLC 0.938% | SN12C renal 8.39% | TK-10 renal 6.75% | ACHN renal 4.34% | CAKI-1 renal -12.7% | A498 renal -9.59% | CCRF-CEM leukemia 7.39%
inactive: MOLT-4 leukemia 17.5%

COc1ccc2c(c1)c(-c1nc(-c3c[nH]c4ncccc34)cs1)cn2CCO
active: A498 renal -0.474%
inactive: EKVX NSCLC 34.9% | SN12C renal 63.5% | UO-31 renal 16.1% | TK-10 renal 58.3% | ACHN renal 26.7% | CAKI-1 renal 35.5% | CCRF-CEM leukemia 41.3% | MOLT-4 leukemia 55%

O=c1nc(-c2ccccc2)c2cc(-c3ccc(C(F)(F)F)nc3)ccc2[nH]1
inactive: SN12C renal 102% | UO-31 renal 75.8% | TK-10 renal 99.9% | ACHN renal 96.5% | CAKI-1 renal 93.1% | A498 renal 104% | CCRF-CEM leukemia 46.5% | MOLT-4 leukemia 83.3%

CCN1CCN(CCNc2nccc(-c3c(-c4ccc(F)c(OC)c4)nc4sccn34)n2)S1(=O)=O
inactive: EKVX NSCLC 88.5% | SN12C renal 70.8% | UO-31 renal 86.9% | TK-10 renal 118% | ACHN renal 59.6% | CAKI-1 renal 77.5% | A498 renal 102% | CCRF-CEM leukemia 59.5% | MOLT-4 leukemia 81.8%

C/C(=N\O)c1ccc(NC(=O)CSc2nnc(-c3cc(-c4ccc(S(N)(=O)=O)cc4)nc4ccccc34)n2-c2ccccc2)cc1
inactive: EKVX NSCLC 77.3% | SN12C renal 78.6% | UO-31 renal 85.3% | TK-10 renal 80.8% | ACHN renal 95.9% | CAKI-1 renal 55.6% | A498 renal 39.7% | CCRF-CEM leukemia 40.5% | MOLT-4 leukemia 32.3%

N#CC1=C(N)Oc2ccc3ccccc3c2C1c1ccc([N+](=O)[O-])cc1 (stereo not drawn)
inactive: EKVX NSCLC 65.8% | SN12C renal 90.4% | UO-31 renal 51.1% | TK-10 renal 156% | ACHN renal 76.8% | CAKI-1 renal 52.8% | A498 renal 84.8% | CCRF-CEM leukemia 63.7%
